This is a sample that favours compounds with a hit; in the whole collection about 10% have one here.
hNpr1 antagonist = blocks ANP-stimulated signaling of human Npr1 receptor | P16066 | Potency, µM (titrated, usually from 46.3 µM), inactives show top-dose activity change, negative = inhibition, usual class: inhibitors | actives 1.6% (n = 76,000) | HEK293 hNpr1 GloSensor cGMP, ANP-stimulated luminescence | AID 1347048; calls by dose curve; also: nearly all actives have a fitted effect of over 60% in size
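HEK293 cells stably expressing human Npr1 and cGMP GloSensor pGS-40F, loaded 2 h with 2% GloSensor reagent, given compound 30 min at room temperature. Luminescence read before and 20 min after 0.1 nM hNppA.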
FLuc inh = inhibitors of firefly (Photinus pyralis) luciferase. Potency, µM (series often up to 115 µM), hits mostly inhibitors. P08659. actives 2.5% (n = 76,000). purified P. pyralis luciferase, luminescence, biochemical; also: nearly all actives have a fitted effect of over 65% in size
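Biochemical qHTS: compound (6-point titration) added to 10uM D-luciferin plus 10uM ATP in Tris acetate pH 7.5 buffer with Mg, Tween-20 and BSA, then purified enzyme at 10nM; light output imaged.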
GPT2 inh = blocks human glutamate pyruvate transaminase 2; Potency, µM (doses to about 57.7 µM), inactives show at the top dose activity change, negative = inhibition, actives largely listed as inhibitors; Recombinant GPT2, coupled pyruvate oxidase/HRP Amplex Red fluorescence; actives 0.25% (n = 100,000); AID 1671188; Q8TD30; also: nearly all actives have a fitted effect of over 60% in size
Target sequence (Q8TD30 whole entry, looked up): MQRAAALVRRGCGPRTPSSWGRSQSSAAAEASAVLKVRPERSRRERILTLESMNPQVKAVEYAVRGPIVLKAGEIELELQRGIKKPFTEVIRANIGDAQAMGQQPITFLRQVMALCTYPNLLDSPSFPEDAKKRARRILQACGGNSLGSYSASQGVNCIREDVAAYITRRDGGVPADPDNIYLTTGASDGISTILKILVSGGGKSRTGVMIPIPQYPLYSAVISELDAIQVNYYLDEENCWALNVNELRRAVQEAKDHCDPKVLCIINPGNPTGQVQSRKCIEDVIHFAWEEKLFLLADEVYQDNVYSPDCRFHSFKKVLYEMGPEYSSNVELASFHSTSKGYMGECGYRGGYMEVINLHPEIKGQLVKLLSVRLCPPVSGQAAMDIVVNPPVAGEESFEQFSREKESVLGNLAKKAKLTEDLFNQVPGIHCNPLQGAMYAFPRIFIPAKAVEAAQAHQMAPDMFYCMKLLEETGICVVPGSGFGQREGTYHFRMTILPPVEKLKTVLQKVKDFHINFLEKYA
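Fluorescence of coupled pyruvate oxidase/HRP/Amplex Red system (50uM Amplex, 30 min, dark) reports pyruvate formed by GPT2. Enzyme reaction: 10ng/uL GPT2, 2mM L-alanine, 250uM a-KG, 30 min room temperature, pH 7.5; 50uM AOA control.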
HEK293 tox = cytotoxic compounds in HEK 293 cells; AID 1345083; Potency, µM (series often up to 115 µM), for the others: top-dose activity change, negative = cytotoxicity, hits mostly inhibitors; HEK 293 viability, ATP luminescence (CellTiter-Glo), 48-72 h; actives 6.6% (n = 94,000); also: nearly all actives have a fitted effect of over 60% in size
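HEK 293 cells seeded at 250 cells/well were exposed to compound for 48 or 72 hr at 37 degree Celsius. Viability taken as ATP content by CellTiter-Glo luminescence.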
NIH3T3 tox = kills NIH 3T3 cells | NIH 3T3 viability, CellTiter-Glo ATP luminescence, 48-72 h | Potency, µM (doses to about 96.7 µM), inactives show at the highest dose activity change, negative = cytotoxicity, most hits filed as inhibitors | actives 4.3% (n = 94,000) | AID 1345082; also: nearly all actives have a fitted effect of over 55% in size
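Cytotoxicity is measured as loss of cellular ATP: NIH 3T3 cells (400/well) are exposed to compound for 48 or 72 hr at 37 °C, then CellTiter-Glo luminescence is imaged after 10 min at room temperature.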
Active calls of the source: *; i = inactive; ? = inconclusive; nt = not tested or not shown; [ ] = dose if it differs, or a comment. Unless noted, calls follow the shape of the dose curve; as a rule, active = well fitted curve in the direction sought with a large enough effect; inconclusive = small, poorly fitted or top-dose-only effect, or another doubt; inactive = no such curve, though single readings can be large; an effect the other way counts as inactive or inconclusive. % is scaled to controls: 0 for no effect and ±100 for the full control effect; potency is read from the fitted curve at half-maximal effect.

SMILES	hNpr1 antagonist	FLuc inh	GPT2 inh	HEK293 tox	NIH3T3 tox
CCNc1cc(N2CCC(CCC(=O)NCC3CC3)CC2)ncn1	-4%	i	i	?	-5%
Nc1cc(-c2ccncc2)c[nH]c1=O	nt	nt	10µM*	nt	nt
COCCn1c(=O)c(C(=O)N2CCN(c3ncccn3)CC2)nc2cccnc21	nt	nt	i	i	-8%
CCOc1ccccc1C(=O)NC1CCCN(c2cc(-c3ccc(OC)cc3)[nH]n2)C1 (centres undefined)	-20%	i	-17%	?	?
CCN(Cc1nc2ccccc2[nH]1)CC1CCCN(CCc2cccc(F)c2)C1 (centres undefined)	-15%	i	-12%	?	?
COCCNC(=O)C1(F)CCN(C(=O)c2ccnn2C)CC1	nt	nt	-7%	-6%	4%
O=C(NCc1ccc(Cl)cc1)C1CCc2nnc(C3CCN([S+](=O)([O-])c4ccccc4Cl)CC3)n21 (centres undefined)	nt	nt	-12%	?	?
Cc1ccc(-c2ccnc(N(C)CC3CC(=O)N(C(C)(C)C)C3)n2)c(C)n1 (centres undefined)	-27%	i	-19%	79µM*	?
O=C(NCCc1ccc(F)cc1)C1CCN(c2nccc(Nc3ccccc3F)n2)CC1	nt	nt	i	28µM*	?
CC(C)c1cccc(NC(=O)c2ccc(CN3C(=O)NC4(CCOCC4)C3=O)cc2)c1	11µM*	40µM*	i	?	-15%
CCOC(=O)C1CCCN(C(=O)C2CCc3nnc(C4CC4)n32)C1 (centres undefined)	nt	nt	i	?	25µM*
CC1=C[C@@H](CNCc2ccccc2)[C@H](C(C)C)C[C@H]1Cc1nc2c(C)cccc2[nH]1	?	i	-2%[88.5 µM]	25µM*	28µM*
O=C(CCC1CCCCC1)NC1CCN(c2ccc(=O)n(CC3CC3)n2)CC1	?	i	2%	?	?
CC(=O)N1CCn2c(nnc2C2CCCN2Cc2cn[nH]c2-c2cccs2)C1 (centres undefined)	nt	nt	i	i	-6%
COCCN1CCOc2nc(-c3cccc(OC(F)(F)F)c3)ncc2C1=O	-24%[70.6 µM]	16µM*	-19%[88.5 µM]	?	?
CC(NC(=O)c1ccc(-c2ccc(N3CCCCCC3)nc2)cc1)c1cccnc1 (centres undefined)	?	?	-12%	?	25µM*
CCn1nc(C)c(CNC(=O)[C@@H]2C[C@@H](O)CN2C2CCN(C(=O)c3cccc(OC)c3)CC2)c1C	-2%	i	i	-21%	-20%
Cc1ccc(-c2cc(C(=O)NCc3cccc(Cl)c3)nn3cnnc23)cc1	nt	nt	i	-7%	-5%
Cc1nn(-c2ccccc2[N+](=O)[O-])c(C)c1[C@@H]1C=C[C@@H](NC(=O)Nc2cccc(C#N)c2)C1	?	?	i	40µM*	?
CC(C)(C)CN1CCOC[C@H]1c1ncc(-c2ccc(S(C)(=O)=O)cc2)[nH]1	0%[70.6 µM]	i	-10%[88.5 µM]	-10%[172 µM]	-20%[174 µM]
Cc1nn(-c2ccccc2)c2c1C(C1CC1)N(C1CCCN([S+](=O)([O-])c3cccc(C(F)(F)F)c3)C1)C2=O (centres undefined)	nt	nt	nt	3%	-7%
CN1CCC2(C1)CN(Cc1ccccc1)c1ccc(C(=O)NC3CCCCC3)cc12 (centres undefined)	-1%[70.6 µM]	i	i	79µM*	?
CNC(=O)c1cc(C)nc2onc(C3CCN(C(=O)c4cccc(C)c4)C3)c12 (centres undefined)	nt	nt	nt	-11%	-23%
Cc1ccc(-c2nccn3cc(C(=O)O)nc23)cc1	0%	i	-12%	3%	?
CC1(CNc2ccccc2)COc2ccc(C(=O)Nc3ccc4[nH]ccc4c3)cc2N1 (centres undefined)	-28%[70.6 µM]	10µM*	-6%[88.5 µM]	?	40µM*
SMILES	hNpr1 antagonist	FLuc inh	GPT2 inh	HEK293 tox	NIH3T3 tox
Cc1nn2c(c1-c1ccccc1C(C)C)N(Cc1ccc(C(=O)O)cc1)CCC2	0%[70.6 µM]	i	i	?	7.1µM*
Cn1cc(CN2C[C@H](C(=O)Nc3nccs3)C[C@H]2c2cccc(C(F)(F)F)c2)cn1	1%[70.6 µM]	i	1%[88.5 µM]	?	?
Cn1nccc1CN1CCCC2(CC(c3cccc(C(F)(F)F)c3)=NO2)C1 (centres undefined)	0%	i	i	45µM*	-26%
CC(=O)N1CCC(COc2ccc3c(cnn3CC[S+](C)(=O)[O-])c2)CC1	-1%[70.6 µM]	?	-11%[88.5 µM]	-25%[172 µM]	?
COCCO[C@H]1C(=O)N(C2CCN(C(=O)c3ccc(C#N)cc3)CC2)[C@H]1c1ccncc1	nt	nt	i	-2%	-26%
O=C(c1ccc2cc[nH]c2c1)N1CCC(n2cc(-c3nc(-c4ccccc4)no3)nn2)CC1	-22%	?	i	40µM*	?
O=C(c1cccc(Cl)c1)N1CCCC(C(=O)N2CCC(N3CCOCC3=O)CC2)C1 (centres undefined)	nt	nt	-13%	-6%	-27%
Cc1ccc(-c2cn3cc(C(=O)NCc4cccc(C(F)(F)F)c4)nc3s2)cc1	nt	nt	-12%	-11%	-13%
O=C(NCc1cccc(C(F)(F)F)c1)c1ccc2nnc(C3CCCC3)n2c1	nt	nt	-4%	45µM*	?
Cn1cc(C(=O)N2CCC(N3C(=O)C4(CCCCC4)C3c3ccncc3)CC2)cn1 (centres undefined)	nt	nt	4%	i	-13%
Cc1noc2c(NCCN3CCOCC3)cc(-c3cccc(C(F)(F)F)c3)nc12	0%[70.6 µM]	i	-11%[88.5 µM]	?	?
CN1Cc2ccc(NCc3ccccc3)nc2C(C)(C(=O)NCc2cccs2)C1 (centres undefined)	-19%[70.6 µM]	i	-1%[88.5 µM]	?	79µM*
Cn1cccc1C(=O)N1CCCC1c1nc(CCOCC2CC2)no1 (centres undefined)	nt	nt	i	i	-6%
COc1ccccc1N1CCN(C(=O)C[C@@H]2CCNC[C@@H]2Cc2cc(-c3ccc(F)cc3)on2)CC1	-1%	i	-5%	?	?
O=C(NCc1ccccc1Cl)c1nc2sccn2c1-c1cccc(C(F)(F)F)c1	nt	nt	-12%	25µM*	?
CN(C)c1ccc(CN2CCOC[C@H]2c2ncc(-c3cccc(Cl)c3)[nH]2)cc1	-30%[70.6 µM]	i	?	112µM*	?
Cc1ccc(-c2ccccc2CN2CCN(C(=O)c3ccc(Cl)nc3)CC2)cc1Cl	nt	nt	-4%	?	35µM*

Compound activity (PubChem BioAssay)
